In assay [1] the target is Platelet-derived growth factor receptor beta (Homo sapiens) (UniProt P09619). As to conditions: at 1 µM.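 Further: each value is a mean percent inhibition.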
Assay [2] deals with Tyrosine-protein kinase FRK (Homo sapiens) (UniProt P42685). As to conditions: at 0.1 µM.
The target is the same in assay [3]. As to conditions: at 1 µM.
Assay [4] addresses Protein-tyrosine kinase 2-beta (Homo sapiens) (UniProt Q14289). As to conditions: at 0.1 µM.
For assay [5] the target is unchanged. To be noted: at 1 µM.
In assay [6] the target is Proto-oncogene tyrosine-protein kinase receptor Ret (Homo sapiens) (UniProt P07949). As to conditions: at 0.1 µM.
For assay [7] the target is unchanged. To be noted: at 1 µM.
Assay [8] concerns Proto-oncogene tyrosine-protein kinase receptor Ret (Homo sapiens), P07949 [V804L]. To be noted: at 0.1 µM.
The test system is the same in assay [9]. As to conditions: at 1 µM.
The test system of assay [10] is Proto-oncogene tyrosine-protein kinase receptor Ret (Homo sapiens), P07949 [Y791F]. As to conditions: at 0.1 µM.
Proto-oncogene tyrosine-protein kinase receptor Ret (Homo sapiens), P07949 [Y791F], sequence (P07949 whole entry Y791F): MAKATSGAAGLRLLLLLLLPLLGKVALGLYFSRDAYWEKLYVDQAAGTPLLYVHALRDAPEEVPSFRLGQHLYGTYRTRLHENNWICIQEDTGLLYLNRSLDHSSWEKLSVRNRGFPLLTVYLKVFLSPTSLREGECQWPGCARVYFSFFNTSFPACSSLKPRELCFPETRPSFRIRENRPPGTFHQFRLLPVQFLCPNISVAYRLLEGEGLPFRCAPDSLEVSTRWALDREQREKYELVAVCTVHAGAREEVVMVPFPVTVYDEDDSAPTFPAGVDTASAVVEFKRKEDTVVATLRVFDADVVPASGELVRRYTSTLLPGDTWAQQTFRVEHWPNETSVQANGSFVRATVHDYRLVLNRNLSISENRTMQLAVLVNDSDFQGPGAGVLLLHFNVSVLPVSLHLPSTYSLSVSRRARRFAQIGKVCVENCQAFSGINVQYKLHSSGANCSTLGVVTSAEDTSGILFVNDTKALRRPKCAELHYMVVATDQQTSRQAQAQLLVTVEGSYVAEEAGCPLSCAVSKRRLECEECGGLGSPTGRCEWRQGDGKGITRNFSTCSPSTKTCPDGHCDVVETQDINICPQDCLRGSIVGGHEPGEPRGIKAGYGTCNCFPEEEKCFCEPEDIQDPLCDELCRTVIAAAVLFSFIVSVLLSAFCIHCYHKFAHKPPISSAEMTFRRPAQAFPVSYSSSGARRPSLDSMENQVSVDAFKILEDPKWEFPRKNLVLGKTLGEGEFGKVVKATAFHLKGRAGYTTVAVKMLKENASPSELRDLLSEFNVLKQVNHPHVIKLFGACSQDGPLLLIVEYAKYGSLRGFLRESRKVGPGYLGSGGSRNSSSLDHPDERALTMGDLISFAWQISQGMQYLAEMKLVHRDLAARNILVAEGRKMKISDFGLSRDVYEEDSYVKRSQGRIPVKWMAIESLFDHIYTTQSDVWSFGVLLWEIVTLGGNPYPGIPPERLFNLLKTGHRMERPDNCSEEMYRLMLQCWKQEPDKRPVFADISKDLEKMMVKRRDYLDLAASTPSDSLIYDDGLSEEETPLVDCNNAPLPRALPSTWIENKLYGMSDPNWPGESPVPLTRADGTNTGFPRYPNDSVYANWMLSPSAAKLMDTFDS

Protein-tyrosine kinase 2-beta (Homo sapiens), sequence (Q14289 whole entry, looked up): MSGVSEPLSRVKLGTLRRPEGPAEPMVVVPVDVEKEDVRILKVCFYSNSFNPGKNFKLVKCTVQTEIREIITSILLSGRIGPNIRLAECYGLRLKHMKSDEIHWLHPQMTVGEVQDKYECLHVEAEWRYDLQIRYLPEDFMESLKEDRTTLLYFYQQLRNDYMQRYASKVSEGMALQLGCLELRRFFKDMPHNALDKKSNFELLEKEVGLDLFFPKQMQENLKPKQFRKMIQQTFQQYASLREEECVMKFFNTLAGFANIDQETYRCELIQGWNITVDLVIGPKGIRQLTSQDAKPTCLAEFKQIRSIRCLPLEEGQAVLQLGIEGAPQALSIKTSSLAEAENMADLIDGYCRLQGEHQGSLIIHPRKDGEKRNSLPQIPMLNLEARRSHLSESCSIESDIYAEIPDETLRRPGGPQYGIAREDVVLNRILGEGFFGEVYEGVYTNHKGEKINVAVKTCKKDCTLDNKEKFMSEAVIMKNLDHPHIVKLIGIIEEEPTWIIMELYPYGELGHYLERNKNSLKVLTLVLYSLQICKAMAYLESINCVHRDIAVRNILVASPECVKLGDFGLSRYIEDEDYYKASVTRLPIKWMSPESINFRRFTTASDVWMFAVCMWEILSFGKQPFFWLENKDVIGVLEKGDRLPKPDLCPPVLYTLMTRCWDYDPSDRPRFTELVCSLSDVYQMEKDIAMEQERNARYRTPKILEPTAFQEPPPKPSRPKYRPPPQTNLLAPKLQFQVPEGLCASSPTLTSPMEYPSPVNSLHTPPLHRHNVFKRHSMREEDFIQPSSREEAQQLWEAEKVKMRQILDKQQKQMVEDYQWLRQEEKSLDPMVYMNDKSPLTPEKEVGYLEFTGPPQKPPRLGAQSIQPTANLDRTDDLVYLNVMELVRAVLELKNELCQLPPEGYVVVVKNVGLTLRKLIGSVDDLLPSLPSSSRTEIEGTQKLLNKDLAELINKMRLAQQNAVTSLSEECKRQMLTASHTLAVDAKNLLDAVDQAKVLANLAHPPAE
Proto-oncogene tyrosine-protein kinase receptor Ret (Homo sapiens), sequence (P07949 whole entry): as the sequence (P07949 whole entry Y791F) above, with F791Y counted along it
Tyrosine-protein kinase FRK (Homo sapiens), sequence (P42685 whole entry): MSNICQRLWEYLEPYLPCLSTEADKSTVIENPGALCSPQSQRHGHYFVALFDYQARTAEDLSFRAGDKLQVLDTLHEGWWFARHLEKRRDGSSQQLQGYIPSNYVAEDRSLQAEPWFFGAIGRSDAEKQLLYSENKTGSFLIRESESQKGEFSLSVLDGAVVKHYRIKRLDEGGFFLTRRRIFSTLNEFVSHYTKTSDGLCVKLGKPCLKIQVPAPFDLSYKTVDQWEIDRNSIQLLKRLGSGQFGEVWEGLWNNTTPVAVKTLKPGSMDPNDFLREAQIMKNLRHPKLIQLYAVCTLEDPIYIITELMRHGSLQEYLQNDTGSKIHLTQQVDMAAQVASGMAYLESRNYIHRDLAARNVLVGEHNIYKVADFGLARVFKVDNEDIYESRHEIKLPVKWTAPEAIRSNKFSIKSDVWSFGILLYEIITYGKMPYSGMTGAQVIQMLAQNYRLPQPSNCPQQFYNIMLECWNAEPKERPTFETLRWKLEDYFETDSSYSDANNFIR
Platelet-derived growth factor receptor beta (Homo sapiens), sequence (P09619 whole entry): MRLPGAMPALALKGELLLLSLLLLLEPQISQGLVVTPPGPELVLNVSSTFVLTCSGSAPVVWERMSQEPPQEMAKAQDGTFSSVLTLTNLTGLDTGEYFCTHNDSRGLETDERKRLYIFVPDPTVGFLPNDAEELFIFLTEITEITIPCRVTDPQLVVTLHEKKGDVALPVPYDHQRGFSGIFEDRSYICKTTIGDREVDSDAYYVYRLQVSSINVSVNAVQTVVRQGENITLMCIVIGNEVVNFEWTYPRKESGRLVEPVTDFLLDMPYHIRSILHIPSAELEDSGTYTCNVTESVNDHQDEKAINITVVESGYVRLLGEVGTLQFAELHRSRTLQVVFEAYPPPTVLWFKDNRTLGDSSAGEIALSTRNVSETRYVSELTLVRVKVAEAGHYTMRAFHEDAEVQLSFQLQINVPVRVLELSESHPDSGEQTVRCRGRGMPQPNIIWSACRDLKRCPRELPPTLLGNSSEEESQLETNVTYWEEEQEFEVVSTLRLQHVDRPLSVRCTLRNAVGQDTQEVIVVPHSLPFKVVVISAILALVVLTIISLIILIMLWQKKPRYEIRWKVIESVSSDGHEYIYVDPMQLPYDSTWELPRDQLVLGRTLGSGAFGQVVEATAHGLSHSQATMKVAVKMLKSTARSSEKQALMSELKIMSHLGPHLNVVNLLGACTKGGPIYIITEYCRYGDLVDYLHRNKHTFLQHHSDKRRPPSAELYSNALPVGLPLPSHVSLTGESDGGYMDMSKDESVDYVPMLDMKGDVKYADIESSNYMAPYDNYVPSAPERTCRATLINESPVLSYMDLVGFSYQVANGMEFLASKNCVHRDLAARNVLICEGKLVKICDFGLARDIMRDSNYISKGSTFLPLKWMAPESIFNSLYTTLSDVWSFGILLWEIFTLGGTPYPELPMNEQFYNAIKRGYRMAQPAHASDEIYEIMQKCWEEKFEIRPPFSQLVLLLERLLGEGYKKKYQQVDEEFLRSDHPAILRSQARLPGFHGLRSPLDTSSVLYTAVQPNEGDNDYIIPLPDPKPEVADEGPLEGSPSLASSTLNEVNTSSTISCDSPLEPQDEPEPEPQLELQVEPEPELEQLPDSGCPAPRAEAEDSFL
Proto-oncogene tyrosine-protein kinase receptor Ret (Homo sapiens), P07949 [V804L], sequence (P07949 whole entry V804L): as the sequence (P07949 whole entry Y791F) above, with F791Y, V804L counted along it

Turning to `Cc1ccc(O)cc1Nc1ccnc2cc(-c3ccccn3)ccc12`, the inhibition in assay [1] is 87%; in assay [2], 18.9%; in assay [3], 68.2%; in [4], 10.1%; in [5], 17.6%; in assay [6], 84.2%. Further, the inhibition in assay [7] was found to be 89.8%; in assay [8], 4.72%; in assay [9] it was 3.44%; in assay [10], 92.3%.

For `Nc1ncc(-c2cccc(S(N)(=O)=O)c2)c2scc(-c3ccc(F)c(Cl)c3)c12`, the inhibition in [1] turned out to be 53.4%; in assay [2], 2.22%; in [3], 14.2%; in assay [4], 2.23%; in [5], 20.8%; in assay [6], 11.8%. The inhibition in [7] is 49%; in [8], 5.58%; in assay [9], 7.48%; in assay [10], 12.4%.

In the case of `COc1ccc2[nH]c3c4[nH]c5ccc(OC)cc5c4c4c(c3c2c1)C(=O)NC4=O`, the inhibition in assay [1] is 85.1%; in [2] it was -0.26%; in assay [3], 0.68%; in assay [4] it was 29.5%; in assay [5] it was 80.6%; in assay [6], 40.5%. Moreover, the inhibition was 77.3% in assay [7], 71% in assay [8], 82.1% in assay [9] and 44.8% in assay [10].

Turning to `CS(=O)(=O)CCNCc1coc(-c2ccc3ncnc(Nc4ccc(OCc5ccccc5)cc4)c3c2)c1`, the inhibition in [1] came out at 5.87%; in [2], 1.08%; in assay [3], 0.27%; in assay [4], 3.8%; in assay [5], 3.38%; in assay [6], 3.04%. The inhibition in assay [7] was determined as 8.54%; in [8], 3.88%; in assay [9] it was 5.06%; in [10], 6.2%.

For `COc1ccc(CNC(=O)c2ccc(-c3cc(-c4nnc(C)o4)ccc3C)cc2)cc1`, the inhibition in assay [1] was 13%; in [2] it was 0.66%; in assay [3], 1.5%; in [4] it was -0.09%; in assay [5], 5.83%; in assay [6], 7.22%. Further, the inhibition is 7.69% in assay [7], 14% in [8], 15.8% in [9] and 6.44% in assay [10].

For `CNC(=O)c1cc(-c2ccc(F)cc2)cc(-c2ccc(S(=O)(=O)N3CCCC3)cc2)c1N`, the inhibition turned out to be 6.26% in assay [1]; 2.42% in [2]; 2.21% in [3]; 2.65% in [4]; 7.64% in assay [5]; 2.88% in assay [6]. Further, the inhibition came to 2.96% in assay [7], 2.49% in [8], 5.41% in assay [9] and 3.21% in assay [10].

For the compound `N#Cc1c(NC(=O)CN2CCOCC2)sc2c1CCCC2`, the inhibition in [1] was 8.2%; in [2], 2.9%; in assay [3] it was 1.5%; in assay [4], 9.37%; in assay [5] it was 14.3%; in assay [6] it was 4.27%. In addition, the inhibition in [7] amounted to 7.18%; in assay [8], 1.54%; in assay [9], 8.77%; in assay [10], 5.41%.

Regarding `CCNC(=O)O[C@H]1CN[C@H](C#Cc2cc3ncnc(Nc4ccc(OCc5cccc(F)c5)c(Cl)c4)c3s2)C1`, the inhibition in assay [1] is 5.63%; in assay [2], 1.7%; in assay [3], 1.79%; in assay [4] it was 9.03%; in assay [5], 7.74%; in assay [6], 2%. Besides, the inhibition in assay [7] was 3.91%; in assay [8], 2.16%; in [9], 0.84%; in assay [10], 1.93%.

`CNC(=O)c1cccc(C#Cc2cncnc2Nc2ccc(OCc3cccc(F)c3)c(Cl)c2)c1`: the inhibition in assay [1] was 14.1%; in assay [2] it was -0.32%; in assay [3], -0.09%; in [4], -0.72%; in assay [5], 5.17%; in [6], 1.18%. Also, the inhibition in [7] was found to be 11.6%; in [8], 2.44%; in assay [9], 12.6%; in [10] it was 0.02%.

In the case of `COC(=O)Nc1nc2ccc(Oc3ccc(NC(=O)Nc4cccc(Cl)c4)cc3)cc2[nH]1`, the inhibition was found to be 28.7% in assay [1]; 0.45% in assay [2]; 0.48% in [3]; 0.45% in [4]; 5.25% in [5]; 52.1% in assay [6]. Also, the inhibition in assay [7] came to 74.4%; in assay [8] it was 23.8%; in assay [9], 54.8%; in assay [10], 45.5%.

For the compound `COc1cc(/C=N/Nc2ncnc3[nH]ncc23)ccc1O`, the inhibition in [1] was found to be 67%; in [2], 2.72%; in assay [3] it was 3.55%; in assay [4], 11.4%; in assay [5], 29.7%; in assay [6], 59%. Moreover, the inhibition in assay [7] was 83.4%; in [8] it was 17.8%; in [9], 68.6%; in assay [10], 56.7%.

Regarding `Fc1cccc(COc2ccc(Nc3ncnc4sc(-c5ccco5)cc34)cc2Cl)c1`, the inhibition in [1] amounted to 15%; in assay [2], 4.23%; in assay [3], 3.25%; in assay [4], 6.41%; in assay [5], 5.02%; in assay [6], 3.58%. In addition, the inhibition was 5.02% in assay [7], 5.96% in assay [8], 11.1% in [9] and 8.01% in assay [10].

Consider `Clc1ccc(-c2nn3ncccc3c2-c2ccnc(Nc3ccccc3)n2)cc1`, for which the inhibition in assay [1] amounted to 39.4%; in assay [2], 0.95%; in assay [3] it was 3.48%; in [4], 7.96%; in assay [5], 14.7%; in assay [6] it was 8.76%. For the same compound, the inhibition in assay [7] is 42%; in [8], 4.29%; in assay [9], 4.92%; in [10], 9.6%.

In the case of `COc1cc2c(cc1Nc1nc(Nc3ccsc3C(N)=O)c3cc[nH]c3n1)N(C(=O)CN(C)C)CCC2(C)C`, the inhibition in assay [1] is 62.7%; in assay [2], 2.92%; in [3] it was 8.45%; in [4], 88.3%; in assay [5], 96.7%; in assay [6], 8.13%. For the same compound, the inhibition is 14.1% in [7], 12.9% in assay [8], 38.1% in assay [9] and 8.97% in assay [10].

Regarding `COc1cc(N2CCN(C(C)C)CC2)ccc1Nc1nc(Nc2ccc(F)cc2C(N)=O)c2cc[nH]c2n1`, the inhibition was 26.9% in assay [1]; 2.93% in assay [2]; 12.7% in [3]; 95.5% in [4]; 97.8% in assay [5]; -3.34% in assay [6]. Besides, the inhibition in assay [7] was 9.44%; in [8], 8.15%; in assay [9] it was 43.8%; in assay [10] it was 4.48%.

In general, inhibition refers to the change of the read-out against control, counted positive when it falls.

(Values after ChEMBL document CHEMBL1961873, “Compounds: GSK PKIS; Assays: Nanosyn kinase panel” (2012).)
